# “And” between values parts separate entries of the source, which are not always exact repeats. Identical values can stand only once. Inconclusive results are not listed. A call without a number means that no potency is given here. More than one record can exist for a structure, and the calls need not agree. A number with no mark means an inactive call. The source made the active and inactive calls. Calls follow the shape of the dose curve; as a rule, active = well fitted inhibition curve with a large enough effect; inconclusive = small, poorly fitted or top-dose-only effect; inactive = flat fitted curve, though single readings scatter.
# Tested on: NIH3T3
# Assay: Cytotoxic Profiling of Annotated Libraries Using Quantitative High-Throughput Screening (AID 1296008); also: potency is read from the fitted curve at half-maximal effect
# Details: Five cell lines viability, CellTiter-Glo ATP luminescence, 48-72 h; max response: stronger effect = lower value
# Outline: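 Cells exposed to compounds for 48 or 72 hr at 37 degrees Celsius. Viability read as ATP-coupled luminescence with CellTiter-Glo after 10 min at room temperature.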
# Also: nearly all actives have a fitted effect of over 60% in size.
Structure (SMILES),max response [%],outcome,Potency
O=C(O)c1ccccc1NCCc1ccccc1,2.83,,
COc1cc(O)c2c(c1)C1=C[C@H](O)[C@@H](O)C[C@]1(C)OC2=O,,inactive,
CN1CCN(c2ccc(C(=O)Nc3n[nH]c4ccc(Cc5cc(F)cc(F)c5)cc34)c(NC3CCOCC3)c2)CC1,,,10.5 µM (active)
CC(C)[C@@H](CS(=O)(=O)C(C)C)N1C(=O)[C@@](C)(CC(=O)O)C[C@H](c2cccc(Cl)c2)[C@H]1c1ccc(Cl)cc1,,,6.51 µM (active) and 7.41 µM (active)
COc1ccc(-n2[nH]c(=O)c3[nH]c4cc(Cl)ccc4c(=O)c3c2=O)c(C)c1,4.85,,
CCCCCCOc1cc2c(cc1N(C)c1ncc(C(=O)O)cn1)C(C)(C)CCC2(C)C,,inactive,
CCNCc1nc2c(N)nc3ccccc3c2n1CC(C)(C)O,,inactive,
CCN(Cc1cccnc1)C(=O)CN(c1ccc(OC)nc1)S(=O)(=O)c1ccccc1C,,inactive,
CCC(C(=O)O)c1ccc(N2Cc3ccccc3C2=O)cc1 (configuration not stated),3.06,,
Cc1ccccc1NC(=O)Nc1ccc(CC(=O)N(C)[C@@H](CC(C)C)C(=O)NCC[C@H](NC(=O)[C@@H]2CCCN2S(=O)(=O)c2cc(Cl)cc(Cl)c2)C(=O)O)cc1,-5.85,,
C[C@H]1Oc2cc(cnc2N)-c2c(nn(C)c2C#N)CN(C)C(=O)c2ccc(F)cc21,-87.5,,13.2 µM (active)
CCOCCOC(=O)/C=C/c1ccc(OC)cc1,-3.67,,
COC(=O)CC(C)(O)CC(=O)OCc1ccc(O[C@@H]2O[C@H](CO)[C@@H](O)[C@H](O)[C@H]2O)cc1 (some centres not stated),-2.06,,
O=C(O)c1c(O)c(-c2ccccc2)nc2ccccc12,,inactive,
C=C1C[C@@]23CCC4[C@@](C)(CCC[C@@]4(C)C(=O)OC)C2CC[C@@H]1C3 (some centres not stated),0.656,,
CC(C)N(CCCCOCC(=O)NS(C)(=O)=O)c1cnc(-c2ccccc2)c(-c2ccccc2)n1,-0.443,,

# Tested on: HACAT
# Assay: qHTS assay to identify novel small-molecules to repurpose for Merkel cell carcinoma treatment (AID 1296009)
# Details: MCC and control cell lines, CellTiter-Glo viability, 72 h; series mostly up to 44.8 µM
# Outline: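 Cells were incubated with compound for 72 hr at 37 degree celsius before CellTiter-Glo addition. Luminescence was normalized with no-cell wells as full cytotoxicity and DMSO as baseline.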
row,Structure (SMILES),Potency
1,CCOC(=O)c1sc(NC(=O)[C@H](C(C)C)n2c(=O)[nH]c3ccccc3c2=O)nc1C,inactive
2,CC[C@]12C=CCN3CC[C@@]4(c5cc([C@@]6(C(=O)OC)C[C@H]7C[C@@H](C(C)(F)F)CN(Cc8c6[nH]c6ccccc86)C7)c(OC)cc5N(C)[C@H]4[C@@](O)(C(=O)OC)[C@@H]1OC(C)=O)[C@@H]32,inactive
3,C=CC(=O)N1CCN(C(=O)CNc2cc(I)c(Cl)cc2O)CC1,inactive
4,COc1ccc2[nH]c3c(-c4cccc5ccccc45)nccc3c2c1,inactive
5,CCNC(=O)Nc1ncc(-c2cc(-c3c(C)cc(OC)cc3C)nc(-c3cnccn3)n2)s1,inactive
6,Cc1ccc(N)cc1O,inactive
7,CCC(C(=O)O)c1ccc(N2Cc3ccccc3C2=O)cc1 (configuration not stated),inactive
8,C[C@@H]1CCC2C(C)(C)[C@H](O)CC[C@]2(C)[C@@]12Cc1c(O)cc3c(c1O2)CN([C@@H](CCC(=O)O)C(=O)O)C3=O (some centres not stated),inactive
9,Nc1nc2c(ncn2[C@@H]2O[C@@H]3COP(=O)(O)O[C@H]3[C@H]2O)c(=O)[nH]1,inactive
10,O=C(O)[C@H](Cc1ccc(Nc2nccc3ccncc23)cc1)NC1=C(Br)C(=O)C12CCCCC2,inactive
11,O=C(O)c1c(O)c(-c2ccccc2)nc2ccccc12,inactive
12,COc1ccc(N(C)c2nc(C)nc3ccccc23)cc1,inactive
13,Cc1cccc(-c2[nH]c(Cc3cccc(C(N)=O)c3)nc2-c2ccc3nccnc3c2)n1,inactive
14,CC(=O)O[C@@H]1[C@@H](O)[C@H](O[C@H]2CC[C@]34C[C@]35CC[C@]3(C)[C@@H]([C@@]6(C)CC[C@@H](C(C)(C)O)O6)[C@@H](O)C[C@@]3(C)[C@@H]5C[C@H](O[C@@H]3O[C@H](CO)[C@@H](O)[C@H](O)[C@H]3O)[C@H]4C2(C)C)OC[C@H]1O,inactive
15,C=C1C[C@@]23CCC4[C@@](C)(CCC[C@@]4(C)C(=O)OC)C2CC[C@@H]1C3 (some centres not stated),inactive

# Reference: PubChem BioAssay (NCATS)
